From PubChem BioAssay AID463190 (Sanford-Burnham Center for Chemical Genomics, 2010)
Out of some 330,000 compounds screened, about 7,300 (2.2%) were called active.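 The calls were made as follows: active = inhibition of at least 40%; inactive = the rest.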 For the sample, actives were picked, then their nearest neighbours and some compounds at random.

Assay: growth inhibitors of tim10-1 mutant yeast, primary screen, luminescence, uHTS (AID 463190);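 also: mutant grown at 25 °C; 0% = DMSO wells with yeast and 100% = wells holding no yeast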
Details: S. cerevisiae tim10-1 ts strain growth, BacTiter-Glo, 24 h; at 20 µM; hits give high values

inhibition, active:
Cc1ccccc1OCC(=O)Nc1ccc(N2CCN(C(=O)C(C)C)CC2)c(Cl)c1 63.3%
CCN1CCN(C(c2cccnc2)c2cc(Cl)c3cccnc3c2O)CC1 (stereo not given) 50.7%
Cc1ccc(C(=O)NC(=S)Nc2ccccc2C)cc1 40.5%
Cc1ccc2c(c1)c1ncnc(N3CCc4ccccc4C3)c1n2C 44%
CCC(=O)N1CCc2cc(S(=O)(=O)NC(C(=O)N3CCc4ccccc4C3)C(C)C)ccc21 (stereo not given) 40.2%
Clc1ccc(C2CC(c3cccs3)n3ncnc3N2)cc1Cl (stereo not given) 44.6%
Oc1c(Cl)cc(Cl)c(Cl)c1Cc1c(O)c(Cl)cc(Cl)c1Cl 91%
COc1cccc(C(=O)Nc2cc3c(cc2Br)OCCCO3)c1 40.7%
COc1ccc(NCc2nnc(SCc3ccccc3)n2-c2ccc(OC)cc2)cc1 49.4%
CCCc1[nH]nc2c1C(c1ccc(Br)s1)C(C#N)=C(N)O2 (stereo not given) 83%
O=[N+]([O-])c1ccc2oc(-c3cccc(O)c3)nc2c1 45.7%
O=C(/C=C/Sc1ncn[nH]1)c1ccc(Cl)cc1 61.4%

inhibition, inactive:
Cc1cc2cc(CNC(=O)c3cccs3)ccc2[nH]1 -2.64%
COCC(=O)Nc1c(I)c(C(=O)NCC(O)CO)c(I)c(C(=O)N(C)CC(O)CO)c1I (stereo not given) 6%
Brc1ccc(-c2nnc(-c3ccccc3)o2)o1 -6.79%
CCOC(=O)COn1c(=O)c(-c2ccc(OCC)cc2)[n+]([O-])c2ccccc21 31.6%
O=C1COc2ccc(C(=O)CSc3ccc(Br)cc3)cc2N1 14%
CCOc1cc2[nH]c(=S)n(Cc3ccc(C(=O)N4CCN(C)CC4)cc3)c(=O)c2cc1OCC 4.68%
CCOc1ccc(C(C)NC(=O)CN2C(=O)NC3(CCCCC3)C2=O)cc1OCC (stereo not given) 0.453%
Cc1cccc([C@H]2[C@@H]3C=CC[C@@H](C)[C@@H]3C(=O)N2Cc2ccccc2)c1 33.1%
Fc1ccccc1/C=N/n1c(-c2cccnc2)n[nH]c1=S -14.4%
O=C(CCCN=C1NS(=O)(=O)c2ccccc21)OCC(=O)c1ccc(F)c(F)c1 11.8%
Nn1c(SCC(=O)NC2CCCC2)nnc1-c1ccccc1F -11.7%
O=S(=O)(O)CCN1CCOCC1 6.54%
CCN(c1ccccc1)S(=O)(=O)c1ccc2[nH]c(=O)[nH]c2c1 11.5%
Cc1cc(-c2ccc(S(=O)(=O)N3CCN(c4cccc(C(F)(F)F)c4)CC3)s2)on1 -2.35%
CCOC(=O)CC(NC(=O)C1c2ccccc2Oc2ccccc21)c1ccc(C)cc1 (stereo not given) 5.58%
Cc1ccc(C)c(N2CCN(S(=O)(=O)c3c(C)[nH]c(C)c3C(=O)N3CCCC3)CC2)c1 -8.05%
CCOc1cccc(=O)c2c(C)n(CC3CCCO3)c(C)c12 (stereo not given) 1.25%
CCCC(NCC(=O)Nc1ccccc1C(=O)NC1CC1)c1ccccc1 (stereo not given) 11.8%
COc1ccc(CCCc2nnc(SCc3nc4ccccc4c(=O)[nH]3)n2C)cc1 19.4%
O=C(CN(C(=O)c1csnn1)c1cccc(Cl)c1)NC1CCCC1 17.6%
CCc1ccc(OCC(=O)NCC(c2ccc(Cl)cc2)N2CCCCC2)cc1 (stereo not given) 34.1%
N#CC(C(N)=O)=C1CCC2(CC1)OCCCCO2 17.1%
Cc1ccc2c(c1)C1CN(C)CCC1N2C(=S)Nc1ccc(OC(F)F)cc1 (stereo not given) 3.44%
CN[C@H](C(=O)NC[C@H]1O[C@@H](n2cnc3c(N)ncnc32)[C@H](O)[C@@H]1O)[C@@H](C)OCc1ccccc1 0.16%
CC(=O)Oc1cccc(C(=O)Nc2ccccc2NC(=O)c2cccc(OC(C)=O)c2)c1 -9.31%
O=C(Nc1ccccc1N1CCOCC1)c1ccncc1 -6.96%
CCc1ccccc1N1CN(Cc2ccco2)CNC1=S 17.4%
Cc1ccc(-c2csc(NC3OC(=O)c4ccccc43)n2)cc1 (stereo not given) 5.08%
CC(C)(C)c1ccc(CN2C(=O)c3ccccc3S2(=O)=O)cc1 15%
COc1ccc(CCNC(=O)C2CCCN(S(=O)(=O)c3ccc(OC)cc3)C2)cc1 (stereo not given) 1.05%
N#C/C(=C\c1ccc(O)c(O)c1)C(=O)NCc1ccccc1 -4.07%
Cc1ccccc1CN1CCC(C(=O)Nc2ccc(Oc3cccnc3)cc2)CC1 8.05%
Cc1ccc(-c2cc(C(=O)N3CCc4ccccc4C3)no2)cc1 18.4%
COC(=O)COc1ccc(C2NC(=O)NC(C)=C2C(=O)NCc2ccccc2)cc1OC (stereo not given) 1.06%
COc1cnc(-c2ccccn2)nc1Oc1ccc(C(C)(C)C)cc1 35%
Clc1ccc(-c2csc(-c3ccncc3)n2)cc1 24.5%
Cc1nc([N+](=O)[O-])nn1C12CC3CC(CC(Br)(C3)C1)C2 27%
CCC1CCCCN1C(=O)CSc1nc2c(c(=O)n(C)c(=O)n2C)n1C (stereo not given) 0.551%
Cc1cc(C)cc(OCC(=O)O/N=C(\N)Cc2ccc([N+](=O)[O-])cc2)c1 19.4%
CCCCn1ccnc1C(=O)c1cccc(S(=O)(=O)N2c3ccccc3CC2C)c1 (stereo not given) 29.3%
Cc1occc1-c1nnc(SCC(=O)NC2(C#N)CCCC2)n1C -2.1%
COc1ccc(CNC(=O)C2(CC3CC(c4ccccc4)=NO3)CCN(C(=O)c3cccc(O)c3)CC2)cc1 (stereo not given) 2.25%
C[n+]1ccccc1C1CCCC/C1=N\Nc1ccc([N+](=O)[O-])cc1[N+](=O)[O-] (stereo not given) 28%
CCc1nc2sc(C(=O)O)c(N)c2c2c1CCCC2 -71.8%
COc1ccc(C(=O)NC(=S)Nc2ccccc2N2CCN(S(C)(=O)=O)CC2)cc1OC 25%
C=C(C)Cn1c(C)cc(C)c(S(=O)(=O)c2ccccc2C)c1=O 27.4%
Fc1cccc(CSc2nnc3ccc(-c4ccncc4)nn23)c1 16.3%
Cc1ccc(C)c(N2CCN(C(=O)CCCCCn3c(=S)[nH]c4ccc(N5CCOCC5)cc4c3=O)CC2)c1 0.092%
